Experimental data as given in PubChem BioAssay.
Calls of active or inactive are those of the source. Unless noted, no rule for the calls is given here.

Tests used:
[1] = A549 cell viability effects, profiling panel, calcein-AM fluorescence, 48 h, basal (AID 1162); conditions: higher = more signal; also: test concentration not given here
[2] = adipocyte viability effects, profiling panel, cell-based, 3T3-L1 adipocytes, calcein-AM fluorescence, 48 h, basal (AID 1163); conditions: 3T3-L1 adipocytes viability, higher = more signal; also: test concentration not given here
[3] = HepG2 cell viability effects, profiling panel, calcein-AM fluorescence, 48 h, basal (AID 1164); conditions: higher = more signal; also: test concentration not given here
[4] = MM1S cell viability effects, profiling panel, calcein-AM fluorescence, 48 h, basal (AID 1165); conditions: higher = more signal;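 also: viability of MM1S multiple myeloma cells under basal unstimulated conditions; test concentration not given here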
[5] = basal RPMI8226 viability, no added stimulus, profiling panel, cell-based, calcein-AM fluorescence, 48 h, PK04 Diversity Set (AID 1166); conditions: RPMI8226 myeloma viability, higher = more signal;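 also: cells grown under basal conditions without added stimulus; test concentration not given here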
[6] = basal HepG2 mitochondrial membrane potential changes, profiling panel, cell-based, JC-1 fluorescence, 24 h, 100 nL compound (AID 1167); conditions: higher = more signal; also: test concentration not given here
[7] = basal 3T3-L1 adipocyte mitochondrial potential changes, profiling panel, cell-based, JC-1 fluorescence, 3T3-L1 adipocytes, 24 h, 100 nL compound (AID 1168); conditions: JC-1 mitochondrial fluorescence, higher = more signal, called active from +8 up or from −8 down; also: test concentration not given here
[8] = basal RPMI8226 mitochondrial membrane potential changes, profiling panel, cell-based, JC-1 fluorescence, 24 h, 100 nL compound (AID 1169); conditions: RPMI8226 myeloma, JC-1 mitochondrial potential fluorescence, higher = more signal; also: test concentration not given here
[9] = basal MM1S mitochondrial membrane potential changes, profiling panel, cell-based, JC-1 fluorescence, 24 h, 100 nL compound (AID 1170); conditions: higher = more signal; also: test concentration not given here
[10] = A549 lung cancer cell viability effects, profiling panel, resazurin fluorescence, 24 h, PK04 Diversity Set (AID 1171); conditions: higher = more signal, called active from +8 up or from −8 down; also: test concentration not given here
[11] = HepG2 liver cancer cell viability effects, profiling panel, resazurin fluorescence, 24 h, PK04 Diversity Set (AID 1172); conditions: higher = more signal; also: test concentration not given here
[12] = basal S. cerevisiae growth modulation, no modifier, primary screen, OD600, strain BY4716, 24 h, basal condition (AID 1173); conditions: OD600, 24 h, higher = more signal, called active from +8 up or from −8 down
[13] = MM1S myeloma cell viability, profiling panel, resazurin fluorescence, basal, 24 h, PK04 Diversity Set (AID 1174); conditions: higher = more signal, called active from +8 up or from −8 down;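 also: MM1S multiple myeloma cell line; test concentration not given here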
[14] = target: Dihydroorotate dehydrogenase (quinone), mitochondrial (Plasmodium falciparum (isolate 3D7)) (UniProt Q08210); assay: PfDHODH enzyme inhibitors, primary screen, biochemical, C-terminal His tag, absorbance 600 nm (AID 1175); conditions: DCIP absorbance 600 nm, higher = more signal, called active from +8 up or from −8 down;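 also: recombinant parasite enzyme with a five histidine tag at its C terminus; test concentration not given here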
[15] = P. aeruginosa biofilm formation inhibitors, primary screen, strain PAO1, LB-PBS medium, absorbance 600 nm (AID 1176); also: test concentration not given here; conditions: P. aeruginosa PAO1 growth/biofilm, A600, 12 h; higher = more signal
[16] = S. cerevisiae RM11-1a growth modifiers, primary screen, strain RM11-1a, OD600, basal, 24 h (AID 1177); conditions: OD600, 24 h, higher = more signal, called active from +8 up or from −8 down;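 also: cultures grown under basal conditions with no added stressor; test concentration not given here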
[17] = E. coli acrAB mutant growth effects, primary screen, E. coli filamentation inducers, strain DRC39, OD650, 24 h (AID 1178); conditions: higher = more signal, called active from +8 up or from −8 down;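 also: growth measured as culture turbidity by optical density at 650 nm; test concentration not given here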
[18] = E. coli acrAB mutant growth effects, primary screen, E. coli filamentation inducers, strain DRC39, OD650, 48 h (AID 1179);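 also: screen aims at cell division blockers that make cells filament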; conditions: E. coli DRC39 delta-acrAB growth, higher = more signal, called active from +8 up or from −8 down
[19] = RPMI8226 myeloma cell viability, profiling panel, resazurin fluorescence, basal, 24 h, PK04 Diversity Set (AID 1180); conditions: higher = more signal;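 also: RPMI8826 multiple myeloma cell line at 5000 cells per well; test concentration not given here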
[20] = target: E3 ubiquitin-protein ligase XIAP (Homo sapiens) (UniProt P98170); assay: XIAP binders, primary screen, biophysical, small-molecule microarray, fluorescence 635 nm (AID 1181); conditions: small-molecule microarray binding, higher = more signal;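 also: score merges 667 nm emission and signal to noise over triplicate slides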
Chain of E3 ubiquitin-protein ligase XIAP (Homo sapiens) (P98170 whole entry, looked up): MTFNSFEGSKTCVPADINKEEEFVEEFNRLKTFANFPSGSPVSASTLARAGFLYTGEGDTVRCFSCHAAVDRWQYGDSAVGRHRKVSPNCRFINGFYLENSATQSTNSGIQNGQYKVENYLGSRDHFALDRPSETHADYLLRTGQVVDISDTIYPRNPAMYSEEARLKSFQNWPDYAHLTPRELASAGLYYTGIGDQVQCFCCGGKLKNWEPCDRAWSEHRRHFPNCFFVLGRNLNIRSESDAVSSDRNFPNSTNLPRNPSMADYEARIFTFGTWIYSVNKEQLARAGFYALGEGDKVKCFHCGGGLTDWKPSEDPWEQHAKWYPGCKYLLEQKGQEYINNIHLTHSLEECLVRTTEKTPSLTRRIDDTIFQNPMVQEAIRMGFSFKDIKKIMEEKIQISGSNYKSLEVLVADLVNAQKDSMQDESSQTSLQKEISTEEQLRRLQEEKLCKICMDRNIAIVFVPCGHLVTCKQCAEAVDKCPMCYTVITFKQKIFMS

Chain of Dihydroorotate dehydrogenase (quinone), mitochondrial (Plasmodium falciparum (isolate 3D7)) (Q08210 whole entry, looked up): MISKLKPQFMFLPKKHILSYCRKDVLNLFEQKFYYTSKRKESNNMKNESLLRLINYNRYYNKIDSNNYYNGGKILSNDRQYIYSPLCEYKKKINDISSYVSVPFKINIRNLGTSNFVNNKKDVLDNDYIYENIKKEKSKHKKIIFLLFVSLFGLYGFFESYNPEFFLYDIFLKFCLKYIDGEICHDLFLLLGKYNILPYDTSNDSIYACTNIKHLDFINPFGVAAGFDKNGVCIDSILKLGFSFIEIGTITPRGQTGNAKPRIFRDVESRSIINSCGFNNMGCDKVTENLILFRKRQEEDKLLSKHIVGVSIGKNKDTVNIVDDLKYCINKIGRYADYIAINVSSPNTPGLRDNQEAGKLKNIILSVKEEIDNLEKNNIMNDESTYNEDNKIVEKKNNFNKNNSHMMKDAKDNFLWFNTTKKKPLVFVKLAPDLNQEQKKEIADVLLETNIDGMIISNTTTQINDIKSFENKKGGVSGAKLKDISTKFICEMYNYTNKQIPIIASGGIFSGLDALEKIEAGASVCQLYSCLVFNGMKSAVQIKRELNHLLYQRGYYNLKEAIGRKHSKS

SMILES | z-score [1] | z-score [2] | z-score [3] | z-score [4] | z-score [5] | z-score [6] | z-score [7] | z-score [8] | z-score [9] | z-score [10] | z-score [11] | z-score [12] | z-score [13] | composite z-score [14] | z-score [15] | z-score [16] | z-score [17] | z-score [18] | z-score [19] | composite z-score [20]
O=C1O[C@@H](c2ccccc2)[C@@H](c2ccccc2)N2[C@@H](c3ccc(OCCO)cc3)[C@]3(C(=O)Nc4ccc(C#CC5=CCCCC5)cc43)[C@@H](C(=O)N3CCCCCCC3)[C@H]12 | -0.364 | 0.284 | 1.1 | -0.446 | -1.31 | 0.226 | -4.13 (inactive) | -0.831 | -1.14 | -0.207 (inactive) | -0.399 | 0.593 (inactive) | 0.0902 (inactive) | -0.73 (inactive) | 1.77 (inactive) | 0.911 (inactive) | -1.32 (inactive) | 0.0745 (inactive) | 0.152 | 0.642
O=C1O[C@H](c2ccccc2)[C@H](c2ccccc2)N2[C@H]1[C@@H](C(=O)N1CCN(c3ncccn3)CC1)[C@]1(C(=O)Nc3ccc(C#CC4=CCCCC4)cc31)[C@H]2c1ccccc1OCCO | -1.02 | 1.09 | -0.769 | -2.23 | -1.72 | -0.915 | 2.88 (inactive) | -1.18 | -1.01 | -1.34 (inactive) | -0.476 | 1.4 (inactive) | -1.49 (inactive) | -0.0965 (inactive) | 1.78 (inactive) | 1.29 (inactive) | -0.873 (inactive) | -1.05 (inactive) | -1.77 | 0.0547
CC(C)N1CC=CC23O[C@@H]4C=CCOC(=O)[C@@H]4[C@H]2C(=O)N(CCCCCO)[C@@H]3C1=O (stereo not given in full) | 0.522 | 1.45 | -1.25 | 1.01 | 0.512 | -0.448 | -0.709 (inactive) | 0.565 | -0.41 | 0.0829 (inactive) | 0.413 | -0.746 (inactive) | 1.27 (inactive) | -1.85 (inactive) | 0.897 (inactive) | -1.06 (inactive) | 0.319 (inactive) | -0.134 (inactive) | 0.888 | -0.216
[N-]=[N+]=NCc1ccccc1[C@@H]1OC(c2ccc(OCCCO)cc2)=N[C@]1(CCS(=O)(=O)c1ccccc1)C(=O)N1CCCCC1 | 1.26 | -0.418 | 1.43 | -0.504 | -0.0169 | -0.132 | -0.159 (inactive) | -0.653 | -1.87 | -0.182 (inactive) | -0.227 | 0.287 (inactive) | -0.814 (inactive) | 0.667 (inactive) | 0.286 (inactive) | -0.0163 (inactive) | -0.523 (inactive) | -0.213 (inactive) | -0.808 | 0.0174
CC(=O)Nc1cc(Br)ccc1C(=O)NCc1ccccc1 | -0.196 | 0.814 | -0.0731 | -0.0267 | 0.0237 | -0.56 | -0.907 (inactive) | 0.782 | 1.25 | 0.14 (inactive) | 0.184 | -8.91 (active) | -0.292 (inactive) | 0.663 (inactive) | -0.131 (inactive) | -0.294 (inactive) | 0.0344 (inactive) | -0.785 (inactive) | -0.108 | -0.157
CCOC(=O)C1=C[C@@H](C(C)C)N(S(=O)(=O)c2ccc(C)cc2)[C@H]1c1ccccc1F | -1.2 | 0.0139 | -0.972 | -0.463 | -1.08 | 0.175 | 0.227 (inactive) | -0.128 | -0.581 | 1.76 (inactive) | -0.298 | 0.81 (inactive) | -0.328 (inactive) | -0.471 (inactive) | 0.133 (inactive) | 0.411 (inactive) | -0.77 (inactive) | 0.0503 (inactive) | -0.807 | -0.139
CCCCN1CC=CC23O[C@@H]4/C=C\CCCOC(=O)C4[C@H]2C(=O)N(CCCCCO)[C@@H]3C1=O (stereo not given in full) | -0.234 | 1.14 | -0.195 | 1.46 | 0.0001 | -0.327 | 0.783 (inactive) | 0.163 | -0.0801 | 0.356 (inactive) | 0.641 | -0.287 (inactive) | 0.451 (inactive) | -0.757 (inactive) | 1.02 (inactive) | -1.06 (inactive) | 0.0497 (inactive) | -0.15 (inactive) | 0.313 | 0.161
